Source: PubChem (National Center for Advancing Translational Sciences (NCATS))
Only some compounds are listed: those with a hit (about 3.1% of all), similar ones and a draw of the others.
PLK1 PBD inh: qHTS for Inhibitors of PLK1-PDB (polo-like kinase 1 - polo-box domain): Primary Screen; Serine/threonine-protein kinase PLK1 (Homo sapiens), P53350; Plk1 PBD binding of FITC phosphopeptide, fluorescence polarization; Potency, µM, without a hit: max response, negative = inhibition, hits mostly inhibitors; 360,000 compounds, 2.8% hits; AID 720504, 2013; note: potency is the fitted concentration of half-maximal effect; series mostly up to about 57 µM; % is set by controls: 0 for no effect and ±100 for the full control effect; nearly all actives have a fitted effect of over 65% in size
VDR inh: Inhibitors of the vitamin D receptor (VDR): qHTS; VDR-SRC2-3 peptide fluorescence polarization, 2 h; 400,000 compounds, 0.93% hits; Potency, µM, for the others: max response, negative = inhibition, usual class: inhibitors; note: potency is the fitted concentration of half-maximal effect; % is set by controls: 0 for no effect and ±100 for the full control effect
Target sequence (P11473 whole entry, looked up): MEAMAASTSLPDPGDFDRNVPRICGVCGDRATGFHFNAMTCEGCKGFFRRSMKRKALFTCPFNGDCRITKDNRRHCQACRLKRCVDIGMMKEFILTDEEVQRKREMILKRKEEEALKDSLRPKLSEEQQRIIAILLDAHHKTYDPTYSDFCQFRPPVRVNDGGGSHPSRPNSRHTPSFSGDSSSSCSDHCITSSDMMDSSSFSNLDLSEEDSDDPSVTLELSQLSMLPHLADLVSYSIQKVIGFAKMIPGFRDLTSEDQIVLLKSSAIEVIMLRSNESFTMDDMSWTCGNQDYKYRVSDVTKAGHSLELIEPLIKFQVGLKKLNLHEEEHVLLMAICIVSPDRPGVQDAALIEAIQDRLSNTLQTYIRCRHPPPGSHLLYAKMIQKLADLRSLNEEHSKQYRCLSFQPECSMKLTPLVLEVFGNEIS
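VDR–SRC2-3 interaction, FP format. Cmpds 23 nl via pintool, brief spin, 2 h ambient incubation.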
uPA generation: qHTS for Inhibitors of Cell Surface uPA Generation; 330,000 compounds, 0.31% hits; Potency, µM (series often up to 38.3 µM), for the others: top-dose activity change, negative = inhibition, actives largely listed as inhibitors; cell surface uPA generation assay, qHTS; active = well fitted inhibition curve with a large enough effect; inconclusive = small, poorly fitted or top-dose-only effect; inactive = no such curve, though single readings can be large or run the other way; tested in mouse RAW 264.7 cells; note: potency is the fitted concentration of half-maximal effect; % is set by controls: 0 for no effect and ±100 for the full control effect; nearly all actives have a fitted effect of over 55% in size
TSHR antagonist: Antagonists of the Thyroid Stimulating Hormone Receptor: HTS campaign; Thyrotropin receptor (Homo sapiens), P16473; TSHR-expressing cells, TSH-stimulated cAMP HTRF, 2 h; hits give low values; activity change, negative = inhibition, % at 11.5 µM; 330,000 compounds, 0.2% hits;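 active = activity change below a set negative limit, meaning inhibition stronger than a set level, cut at about -70% in these data; inconclusive = activity change between two set negative limits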; note: % is set by controls: 0 for no effect and ±100 for the full control effect
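Read-out is FRET at 665 nm (cryptate excitation 337 nm) from a cryptate-tagged anti-cAMP antibody, competed by cell cAMP against cAMP-d2. Compounds are tested on freshly harvested TSHR cells challenged with 4nM TSH (EC80) for 2 hours at 37 deg C.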
PTAP TSG101 blk: qHTS Assay for Iinhibitors of HIV-1 Budding by Blocking the Interaction of PTAP/TSG101; 340,000 tested, under 10 active; Potency, µM (highest dose often 115 µM), inactives show at the top dose activity change, negative = inhibition, most hits filed as inhibitors; Tumor susceptibility gene 101 protein (Homo sapiens), Q99816; Fluorescence polarization, FITC-PTAP peptide / Tsg101 binding; active = well fitted inhibition curve with a large enough effect in the main read-out, with a control signal flat, not every such curve was filed as active; inconclusive = small, poorly fitted or top-dose-only effect, or effect the other way, or a change in a side signal; inactive = no such curve, though single readings can be large or run the other way; note: potency is the fitted concentration of half-maximal effect; % of control where 0% means no effect
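Fluorescence anisotropy tracks displacement of a FITC-tagged PTAP peptide (50 nM) from the Tsg101 binding domain (10 uM), following a 20 min room-temperature incubation at pH 7.5.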
* hit, by the source's call; ? = inconclusive; nt = no result shown; ! = a repeat was not active. Unless noted, calls come from the whole dose curve; as a rule, active = well fitted curve in the direction sought with a large enough effect; inconclusive = small, poorly fitted or top-dose-only effect, or another doubt; inactive = no such curve, though single readings can be large; an effect the other way counts as inactive or inconclusive.

SMILES	PLK1 PBD inh	VDR inh	uPA generation	TSHR antagonist	PTAP TSG101 blk
CCCn1c(/C=C/c2ccccc2)nc2ccccc21	-1%	13%	?	6	-7%
O=C(COC(=O)C(Cc1ccccc1)NC(=O)c1ccc(Cl)cc1)c1ccc(Cl)cc1 (stereo not drawn)	11µM*	-4%	10%	-4	-5%
CC(C)c1nnc(NC(=O)CS(=O)(=O)Cc2ccccc2)s1	27µM*	-5%	2%	20	-6%
CC(=O)Oc1ccc(Cn2c(C)c(C(=O)NCc3ccc4c(c3)OCCO4)sc2=O)cc1	-2%	nt	nt	nt	nt
Cn1cnc(S(=O)(=O)N2CCC(C(=O)Nc3ccc(OC(F)(F)F)cc3)CC2)c1	nt	13%	nt	nt	nt
Oc1c(CN2CCOCC2)cc(CN2CCOCC2)c(O)c1O	1.7µM*	20µM*	6%	nt	-6%
O=C1/C(=C/c2ccccc2[N+](=O)[O-])COc2ccccc21	?	22µM*	?	1	-2%
CN1CCN(c2ccnc(-c3ccccc3C(F)(F)F)n2)CC1	nt	-19%	nt	nt	nt
O=C(N/N=C/c1ccc(O)cc1)c1[nH]c2ccc(Br)cc2c1-c1ccccc1	-3%	5%	?	5	-3%
Cc1ccccc1CN1C(=O)C2(c3ccccc31)N(c1ccccc1)C(=O)CS2(=O)=O (stereo not drawn)	nt	-3%	nt	nt	nt
Cc1ccc2c(c1)C(=O)C(=O)N2Cc1ccc(Cl)cc1	?	25µM*	?	15	-1%
CCCCNc1cc(=O)n(C)c(=O)n1C	-4%	10%	-5%	4	-1%
Cc1noc(C)c1CSCC(=O)Nc1cc(Cl)ccc1N1CCOCC1	0%	-1%	10%	7	nt
O=C1Oc2ccccc2C(=O)C1C(CC(O)c1ccc(-c2ccc(Br)cc2)cc1)c1ccccc1 (stereo not drawn)	nt	32µM*	nt	nt	nt
Cc1cccc(N2CCN(C(=O)Cn3cccc3)CC2)c1C	-14%	-13%	-8%	-5	-8%
COc1ccc(Cl)cc1N1C(=O)CN(Cc2cc(OC)c(OC)c(OC)c2)C1=S	7.5µM*	?	6%	-8	1%
Cc1cc(N2CCN(c3cccc(C(F)(F)F)c3)CC2)n2nc(-c3ccccc3C)nc2n1	nt	5%	nt	nt	nt
Cc1ccc(S(=O)(=O)/N=C2/C=C(Sc3ncn[nH]3)C(=O)c3ccccc32)cc1	0.75µM*	10µM*	-5%	-27	-7%
Cc1[nH][nH]c(=O)c1C(c1ccc(-c2ccc(C(=O)O)cc2)o1)c1c(C)[nH][nH]c1=O	24µM*	?	-1%	-18	-2%
COc1ccc(-c2ccc(NS(=O)(=O)c3cc(C)c(C)cc3C)cc2)nn1	nt	7%	nt	nt	nt
COC(=O)C1=C(C)[C@@H](O)[C@@H](C)[C@](C)(c2cc(OC)c(C)c(OC)c2COc2ccccc2)O1	nt	-9%	nt	nt	nt
Cc1cc(C)c(S(C)(=O)=O)c(Oc2ccccc2C)n1	21µM*	-13%	-2%	10	0%
CCN(CC)c1ccc(N=Cc2ccc(N(CC)CC)cc2O)cc1	71%	50µM*	?	15	?
Cc1cc(C)c(C(=O)OCC(=O)Nc2cccc(S(=O)(=O)N3CCCCC3)c2)c(C)c1	1%	-8%	8.9µM*	-12	-4%
Cc1ccc(F)cc1NC(=O)CCc1c(C)nn(-c2ccc(N3CCCC3)nn2)c1C	nt	13%	nt	nt	nt
SMILES	PLK1 PBD inh	VDR inh	uPA generation	TSHR antagonist	PTAP TSG101 blk
N=C(N)SCc1nc2ccccc2c(=O)n1-c1ccccc1	8.4µM*!	?	-1%	-4	0%
COc1cc(C(=O)O)ccc1O	-2%	-5%	-3%	5	4%
CN(C(=O)CSc1nnc(-c2ccccc2)n1C)C1CCS(=O)(=O)C1 (stereo not drawn)	27µM*	-6%	7%	1	-4%
CCCCCOc1ccc(C(=O)CCN2CCOCC2)cc1	30µM*	?	-4%	-6	-1%
CC(C)C[C@H](NC(=O)[C@H](CCCCN)NC(=O)CNC(=O)[C@H](CC(C)C)NC(=O)[C@@H](NC(=O)[C@@H]1CSSC[C@H](N)C(=O)N[C@@H](CO)C(=O)N[C@@H](CC(N)=O)C(=O)N[C@@H](CC(C)C)C(=O)N[C@@H](CO)C(=O)N[C@@H]([C@@H](C)O)C(=O)N1)C(C)C)C(=O)N[C@@H](CO)C(=O)N[C@@H](CCC(N)=O)C(=O)N[C@@H](CCC(=O)O)C(=O)N[C@@H](CC(C)C)C(=O)N[C@@H](Cc1cnc[nH]1)C(=O)N[C@@H](CCCCN)C(=O)N[C@@H](CC(C)C)C(=O)N[C@@H](CCC(N)=O)C(=O)N[C@H](C(=O)N[C@@H](Cc1ccc(O)cc1)C(=O)N1CCC[C@H]1C(=O)N[C@@H](CCCNC(=N)N)C(=O)N[C@H](C(=O)N[C@@H](CC(N)=O)C(=O)N[C@H](C(=O)NCC(=O)N[C@@H](CO)C(=O)NCC(=O)N[C@H](C(=O)N1CCC[C@H]1C(N)=O)[C@@H](C)O)[C@@H](C)O)[C@@H](C)O)[C@@H](C)O	nt	-9%	nt	nt	nt
O=C(CSc1ccc(Cl)cc1)N1CCCC1	24µM*	?	40%	4	-2%
O=C(O)CSc1c(O)c2ccccc2[nH]c1=O	21µM*	-24%	7%	-7	-2%
CC(=O)OCCCNc1cc(Sc2ccc(Cl)cc2)c2nonc2c1[N+](=O)[O-]	1.2µM*	10µM*	3%	30	-7%
CN(C)c1ccc(C(=O)N/N=C/c2ccccn2)cc1	1%	-9%	-28%	-11	-1%
COC(=O)c1c(C(=O)OC)c(-c2ccc(C)cc2)n2c1CS(=O)(=O)C2	-6%	-3%	0%	3	-3%
O=C(NCCS(=O)(=O)c1ccc(Br)cc1)c1ccc(F)cc1	4%	4%	4%	14	-2%
CC1(c2ccc(Cl)cc2Cl)OCC(Cn2ccnc2)O1 (stereo not drawn)	30µM*	-1%	-9%	-11	2%
Cc1nn(CCc2nc(-c3ccco3)cs2)c2[nH]c(=O)cc(C(F)(F)F)c12	11µM*	-82%	3%	-10	-2%
Cc1ccc(S(=O)(=O)NCCNS(=O)(=O)c2ccc(C)cc2)cc1	2%	5%	-5%	-83*	0%
Cn1c(OCc2ccco2)nc2c1c(=O)n(Cc1ccc(Cl)c(Cl)c1)c(=O)n2C	12µM*	-11%	-6%	-9	-2%
CCn1nnnc1SCC(=O)Nc1cc(OC)cc(OC)c1	3.4µM*	-21%	-1%	27	-2%
COc1ccc(Cl)cc1-c1noc([C@@H]2O[C@H](CO)[C@H](O)[C@H](O)[C@H]2O)n1	-9%	nt	nt	nt	nt
COc1ccccc1CC(=O)NCCN1CCCCC1	-3%	-12%	-1%	8	-1%
Cc1cnnn1-c1ccc(C(=O)CCl)cc1	3.8µM*	-23%	-5%	-1	-1%
Cc1nnc(SCC2=C(C(=O)O)N3C(=O)C(NC(=O)c4cc(F)c(F)cc4Cl)C3SC2)s1 (stereo not drawn)	?	-4%	8%	20	-2%
O=C(NC(c1ccc(-c2ccccc2)cc1)c1cnccn1)C1CCN(Cc2cccc(C(F)(F)F)c2)CC1 (stereo not drawn)	-2%	nt	nt	nt	nt
CCN(CC)c1ccc(/C=C/c2ccc3ccc(OC)cc3[n+]2CC)cc1	-6%	11%	-9%	-24	3%
CCCCc1nc2cc(C(=O)N3CCCCC3CCNC(C)=O)ccc2o1 (stereo not drawn)	24µM*	?	-4%	18	-6%
Cc1c(C(=O)O)[nH]c2ccc([N+](=O)[O-])cc12	?	-6%	4%	-16	-3%
CCOC(=O)c1c(NC(=O)c2ccccc2Br)sc2c1CCc1ccccc1-2	6.7µM*	79µM*	nt	-9	-1%
Cc1ccc(NC(=O)CCCn2nc(C)c3c(C)n(-c4ccccc4)nc3c2=O)c(Cl)c1	-10%	-8%	-6%	-9	-7%
CC1(C2CC2)NC(=O)N(CC(=O)Nc2cc(S(=O)(=O)N3CCCCC3)ccc2Cl)C1=O (stereo not drawn)	-13%	-3%	?	15	-2%
O=C(NCc1ccco1)c1ccc2nc([C@@H]3O[C@H](CO)[C@H](O)[C@H](O)[C@H]3O)[nH]c2c1	-8%	nt	nt	nt	nt
COc1ccccc1OCC(=O)Nc1ncc(C)s1	-11%	8%	?	3	-2%
